# IL1B secr inh = qHTS for Inhibitors of Inflammasome Signaling: IL-1-beta AlphaLISA Primary Screen; hit rate 4.7% among 360,000; activity change, % at 57.5 µM; AID 743279, 2014; THP-1 LPS/ATP IL-1B secretion, AlphaLISA, 16 h; stronger effect = lower value; in the data active means activity change below about -50%; inconclusive means mostly about -30% to -49%; further: on the % scale 0 is the no-effect control and ±100 the full control effect
#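 THP-1 cells pretreated 1 hr with compounds (up to 57.5 uM final), then stimulated with LPS (250 ng/mL final) plus ATP (1.25 mM final); secreted IL-1B measured by AlphaLISA after 16 hr, decreased signal indicating inhibition.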
# HepG2 viability = qHTS for Inhibitors of TGF-b: Cytotox Counterscreen; HepG2 CAGA-GFP viability, ATP luminescence, 18 h; Potency, µM (highest dose often 46.1 µM), for inactives: at the top dose activity change, negative = cytotoxicity, usual class: cytotoxic; hit rate 0.76% among 410,000; AID 588856, 2011; further: potency means the concentration at half of the fitted maximal effect
#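 CellTiter-Glo luminescence gave cytotoxicity after 18 hours at 37 degrees C. The cells were HepG2 CAGA-GFP in 1% FBS DMEM, stimulated with 500 pg/mL TGF-beta after compound addition. %Activity was normalised to no-cell wells (complete cell-killing) and DMSO (no toxicity), and curves were fitted and classified.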
# ASM inhibitor = Inhibitors of Secretory Acid Sphingomyelinase (S-ASM): qHTS. Potency, µM (series often up to 57.5 µM), for the others: top-dose activity change, negative = inhibition, actives largely listed as inhibitors. placental ASM, HMU-PC fluorogenic substrate, 60 min. Sphingomyelin phosphodiesterase (Homo sapiens), P17405. hit rate 0.006% among 340,000; further: potency means the concentration at half of the fitted maximal effect
# Target sequence (P17405 47-631 limits assumed): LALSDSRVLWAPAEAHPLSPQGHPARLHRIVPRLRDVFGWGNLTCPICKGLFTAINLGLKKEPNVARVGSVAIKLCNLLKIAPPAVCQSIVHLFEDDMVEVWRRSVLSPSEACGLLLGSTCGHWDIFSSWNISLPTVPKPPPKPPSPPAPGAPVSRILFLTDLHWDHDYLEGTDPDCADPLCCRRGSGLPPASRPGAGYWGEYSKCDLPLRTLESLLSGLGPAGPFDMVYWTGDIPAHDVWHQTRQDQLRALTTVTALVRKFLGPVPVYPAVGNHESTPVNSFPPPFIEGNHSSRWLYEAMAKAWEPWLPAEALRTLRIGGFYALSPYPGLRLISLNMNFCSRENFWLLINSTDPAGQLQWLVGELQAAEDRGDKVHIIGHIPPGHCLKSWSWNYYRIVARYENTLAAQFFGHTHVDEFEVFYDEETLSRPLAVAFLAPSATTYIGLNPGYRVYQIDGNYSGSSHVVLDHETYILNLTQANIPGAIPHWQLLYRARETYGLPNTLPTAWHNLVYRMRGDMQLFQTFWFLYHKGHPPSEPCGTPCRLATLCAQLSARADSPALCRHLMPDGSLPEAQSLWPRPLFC
#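 Human placenta-derived ASM preincubated with compound 10 min at room temperature, then reacted with 9 uM (final) fluorogenic HMU-PC substrate for 60 min at 37 C. Stop solution raises pH to 10; fluorescence read at Ex 386/Em 447 nm.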
# DT40 TDP1 CPT = qHTS for Inhibitors of human tyrosyl-DNA phosphodiesterase 1 (TDP1): qHTS in cells in presence of CPT | chicken DT40 Tdp1-/-;hTDP1 cells + 20 nM CPT, ATP luminescence, 48 h | Potency, µM (series often up to 46.2 µM), for inactives: at the highest dose activity change, negative = growth inhibition, most hits filed as inhibitors | hit rate 12% among 420,000 | AID 686979, 2013; further: potency means the concentration at half of the fitted maximal effect; on the % scale 0 is the no-effect control and ±100 the full control effect; nearly all actives have a fitted effect of over 55% in size
#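 Chicken DT40 Tdp1-/- cells complemented with human TDP1, 400 cells/well, exposed to compounds plus 20 nM camptothecin for at least 48 h at 37 C; viability read as ATP content by CellTiter-Glo luminescence.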
# TDP1 cell noCPT = qHTS for Inhibitors of human tyrosyl-DNA phosphodiesterase 1 (TDP1): qHTS in cells in absence of CPT; DT40 Tdp1-/- hTDP1 cells, no CPT, ATP luminescence, 48 h; Potency, µM (top dose mostly 46.2 µM), for the others: at the top dose activity change, negative = growth inhibition, most hits filed as inhibitors; hit rate 15% among 420,000; further: potency means the concentration at half of the fitted maximal effect; on the % scale 0 is the no-effect control and ±100 the full control effect; nearly all actives have a fitted effect of over 55% in size
#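 Chicken DT40 Tdp1-/- cells complemented with human TDP1, screened without camptothecin (DMSO vehicle only), 400 cells/well. Compounds pin-transferred, cells incubated at 37 °C for at least 48 hr. Growth read as ATP-dependent luminescence (CellTiter-Glo, 30 min at RT).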
# TGFb inhibitor = qHTS for Inhibitors of TGF-b | HepG2 CAGA-GFP TGF-b/SMAD3 reporter, GFP fluorescence, 18 h; TGF-beta stimulated, 500 pg/mL final | hit rate 1.2% among 410,000 | Potency, µM (doses to about 46.1 µM), inactives show top-dose activity, negative = inhibition, usual class: inhibitors; further: potency means the concentration at half of the fitted maximal effect; on the % scale 0 is the no-effect control and ±100 the full control effect; nearly all actives have a fitted effect of over 65% in size
#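 Read-out: total well GFP (ex488/em500-530) summed from mean per-cell fluorescence. Cells: HEPG2 CAGA-GFP, 1% FBS DMEM, 18 h at 37 degrees C with 500 pg/mL final TGF-beta. Unstimulated wells served as the full-inhibition control; stimulated DMSO wells = 0%.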
# An asterisk follows results filed as active; ? = inconclusive; / = no result shown. An excerpt weighted towards active compounds, which were near 19% of everything screened. Unless noted, the call rests on the fitted dose curve; in most records, active means well fitted curve in the direction sought with a large enough effect; inconclusive means small, poorly fitted or top-dose-only effect, or another doubt; inactive means no such curve, though single readings can be large; an effect the other way counts as inactive or inconclusive.
SMILES,IL1B secr inh,HepG2 viability,ASM inhibitor,DT40 TDP1 CPT,TDP1 cell noCPT,TGFb inhibitor
COC(=O)[C@@]1(Cc2ccc(OC)cc2)[C@H]2c3cc(C(=O)N(C)C)n(Cc4ccc(OC(F)(F)F)cc4)c3C[C@H]2CN1C(=O)c1ccccc1,-62*,-17%,-2%,21µM*,21µM*,?
CN(C)c1ccc(-c2nc3cnccn3c2Nc2ccc3c(c2)OCCO3)cc1,3,11%,4%,-30%,-6%,-10%
COC1C(CO)OC(n2c3c(Cl)cccc3c3c4c(c5c6cccc(Cl)c6[nH]c5c32)C(=O)NC4=O)C(O)C1O (stereo unspecified),-63*,-46%,-7%,0.52µM*,2.6µM*,?
Cc1ccc(NC(=O)C(c2ccccc2)c2ccccc2)nc1,-8,-2%,-1%,21µM*,?,-7%
CCN1CCc2c(OCC(=O)N3N=C(c4cccs4)CC3c3ccc(F)cc3)cccc2C1=O (stereo unspecified),-57*,-18%,-11%,21µM*,18µM*,-15%
COc1ccc(CCNc2nc3ccccc3n3nnnc23)cc1OC,32,33%,4%,-22%,-29%,-1%
COc1ccc(C2=NN(CN3C(=O)C(=O)c4ccccc43)C(c3cccc([N+](=O)[O-])c3)C2)cc1 (stereo unspecified),-66*,-31%,-3%,?,?,-26%
O=C(c1csnn1)N1CCC2(CC1)CCN(c1ncccn1)CC2,/,/,/,6%,?,/
CCCOc1ccccc1N/C(N)=N/c1nc(C)cc(C)n1,-18,-7%,7%,?,?,-17%
COc1ccccc1CNC(=O)c1ccc2c(c1)N(Cc1c(F)cccc1Cl)C(=O)CS2,/,-17%,/,?,?,-1%
Cc1ccc(C)c(NC(=O)CSc2nnc(CNC(=O)c3cccs3)o2)c1,13,21%,1%,-8%,32%,8%
CCOC(=O)C(=CNc1ccc(C#N)cc1)C(=O)OCC,-13,-3%,7%,7%,4%,-10%
CC(=O)N1CCC2(CC1)CN(c1cccc(-c3ccccc3)c1)C2,/,/,/,-26%,?,/
Cc1ccc(-c2nc(N3CCN(c4ccccc4Cl)CC3)c3ccccc3n2)cc1,/,1%,/,-8%,-18%,-2%
O=C1CCC/C(=N\NC(=O)c2ccc(NS(=O)(=O)c3ccc(Br)cc3)cc2)C1,-6,1%,1%,-2%,-1%,-6%
CC(=O)c1cccc(Nc2nc(-c3sc(C)nc3C)cs2)c1,-57*,-22%,-13%,?,?,16%
Cc1cc(Br)c(S(=O)(=O)NCc2cccnc2)cc1C,20,0%,-2%,-7%,0%,0%
CCOc1ccc(OCc2ccc(C(=O)N3N=C(C(F)F)CC3(O)C(F)F)o2)cc1 (stereo unspecified),4,-39%,-4%,?,?,-27%
Cc1cc(C)cc(N(CC(=O)O)S(=O)(=O)c2c(C)noc2C)c1,24,-1%,5%,-14%,-7%,0%
Cc1cc2c3c(c1)C(C)(c1ccccc1)CC(C)(C)N3C(=O)C21C(C#N)=C(N)OC2=C1C(=O)CC(C)(C)C2 (stereo unspecified),?,-109%,-6%,21µM*,23µM*,?
Cc1csc(NC(=O)C(Cc2ccccc2)n2cccc2)n1 (stereo unspecified),-18,-6%,1%,29µM*,?,?
C/C(CCC12CC3CC(CC(C3)C1)C2)=N\NC(N)=S,-5,-40%,-5%,15µM*,16µM*,?
CCCc1cc(C(=O)N(C2CCCCC2)C2CCCCC2)no1,54,-25%,-2%,?,29µM*,-28%

# Bioassay records as filed in PubChem.
